Test results from PubChem BioAssay (NCI).
About 83,000 compounds went through this panel and 20% of them were active in at least one assay; those are over-represented in the sample as a whole.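 Values shown are percent growth following 48 h exposure of cells in 96-well plates to a single concentration of compound; below 10 was considered active.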 Active and inactive are the calls of the source.

Legend:
Test in all cases: NCI-60 one-dose screen, 48 h (100 = growth as untreated, 0 = no growth, -100 = all killed)
Conditions in all cases: 10 µM unless noted
[1] = test system: SR leukemia
[2] = test system: RPMI-8226 leukemia
[3] = test system: OVCAR-8 ovarian
[4] = test system: OVCAR-5 ovarian
[5] = test system: OVCAR-4 ovarian
[6] = test system: SK-OV-3 ovarian
[7] = test system: IGROV1 ovarian
[8] = test system: OVCAR-3 ovarian
[9] = test system: HS 578T breast
[10] = test system: NCI/ADR-RES ovarian

Measured: growth

COc1cccc(/C=C/C(=O)c2cc3c(N)c(C(=O)Nc4ccccc4)sc3nc2C)c1
inactive: [1] 10.8% | [4] 46.1% | [5] 61.5% | [6] 94.6% | [9] 24.6%
active: [2] -18.7% | [3] 3.31% | [7] 2.44% | [8] -26.5%

N#CC1C=CN(CC(N)=O)c2ccc3cccnc3c21 (stereo not given)
inactive: [1] 85.1% | [2] 90% | [3] 98.1% | [4] 98.9% | [5] 98.6% | [6] 97.1% | [7] 101% | [8] 109% | [9] 96.2%

N#CC1CCc2c(c(-c3cn[nH]c3C(F)(F)F)nc3c(F)cc4[nH]ncc4c23)C1 (stereo not given)
active: [6] -1.91% | [7] -4.43% | [9] -8.7%
inactive: [1] 14.5% | [2] 34.6% | [3] 43% | [4] 63.2% | [5] 59.7% | [8] 16.6%

CN1C(=O)/C(=C/c2ccc(C(=O)Nc3ncc(Cc4ccc(Cl)cc4)s3)cc2)SC1=S
inactive: [1] 43.2% | [2] 61.3% | [3] 60.4% | [4] 58.1% | [5] 54.9% | [6] 58% | [7] 44.4% | [8] 27.2% | [9] 42%

Oc1c(Cl)cc(Cl)c2ccc(Cn3cc(-c4cc(F)cc(F)c4)nn3)nc12
inactive: [3] 69.6% | [4] 91% | [5] 56% | [6] 108% | [7] 85.8% | [9] 88.5% | [10] 108%
active: [1] -22.2% | [2] 5.12% | [8] 2.47%

O=C1C(Cl)=C(Oc2ccccc2)C(=O)c2ccccc21
inactive: [1] 48.8% | [2] 35.2% | [3] 85% | [4] 118% | [5] 106% | [6] 103% | [7] 80.7% | [8] 16% | [9] 31.6%

O=C(Cc1ccccc1)Nc1nc(O)c(/C=C2\C(=O)C=Cc3ccccc32)s1
inactive: [1] 104% | [2] 106% | [3] 97.5% | [4] 104% | [5] 100% | [6] 83% | [7] 102% | [8] 102% | [9] 97.8%

O=C1/C(=C/c2ccc(-c3ccc(Br)cc3)o2)SC(=S)N1CCc1ccc(O)cc1
inactive: [1] 19.2% | [2] 75.7% | [4] 86% | [5] 38.3% | [6] 76.2% | [7] 45.2% | [8] 44.3% | [9] 59.7%
active: [3] 4.49%

CCOC(=O)Cn1c(O)c(N=Nc2ccc(S(N)(=O)=O)cc2)c2cc(Br)ccc21
inactive: [1] 75.3% | [2] 79.5% | [3] 56.5% | [4] 85.9% | [5] 31.2% | [6] 81.9% | [7] 73% | [8] 84.9% | [9] 89.7%

O=C1C(Cl)=C(Nc2ccc(O)cc2)C(=O)N1Cc1ccc(Cl)cc1
inactive: [2] 26.1% | [3] 65% | [4] 85.3% | [5] 77.5% | [6] 88.1% | [7] 30.5% | [8] 40.8% | [9] 78.6%
active: [1] 5.96%

O=C(CI)NC1Oc2ccccc2-c2oc(=O)c(-c3ccccc3)cc21 (stereo not given)
active: [1] -33.5% | [2] -49.4% | [3] -27.9% | [5] -40.3% | [7] -59% | [8] -95.1%
inactive: [4] 12.8% | [6] 103% | [9] 44.3%

COc1cc(CNS(=O)(=O)c2ccc(C)cc2)ccc1OCc1cn(-c2ccc(Br)cc2)nn1
inactive: [1] 100% | [2] 87.2% | [3] 102% | [4] 108% | [5] 97.3% | [6] 75.3% | [7] 103% | [8] 112% | [9] 95.6% | [10] 104%

C[C@@H]1CCC[C@H]1CC(N)C(=O)O (stereo not given in full)
inactive: [1] 108% | [2] 103% | [3] 106% | [4] 105% | [5] 105% | [6] 113% | [7] 114% | [8] 117% | [9] 103% | [10] 104%

Cn1c(=O)c2[nH]c(N/N=C/c3ccccc3Br)nc2n(C)c1=O
inactive: [1] 89.7% | [2] 105% | [3] 112% | [4] 89.5% | [5] 117% | [6] 117% | [7] 101% | [8] 119% | [9] 161% | [10] 104%

O=C(/C=C(/C=C/c1cccc2[nH]ccc12)OB(F)F)/C=C/c1cccc2[nH]ccc12
inactive: [5] 11.5% | [9] 10.3%
active: [1] 3.72% | [2] -31.5% | [3] -30% | [4] -27.6% | [6] -20.7% | [7] -3.07% | [8] -25.1% | [10] 3.47%

Cc1c(-n2nnc(-c3nc4ccccc4s3)c2N)c(=O)n(-c2ccccc2)n1C
inactive: [1] 103% | [2] 105% | [3] 102% | [4] 92.8% | [5] 105% | [6] 97.8% | [7] 90.5% | [8] 107% | [9] 100% | [10] 92.5%

CN(C)c1ccc(Nc2cc(-c3cccc(OC(F)(F)F)c3)nc3ccc(N4CCCC4)cc23)cc1
inactive: [4] 100% | [6] 98.6%
active: [1] -14.6% | [2] -33% | [3] -26.6% | [5] -73.8% | [7] -17.9% | [8] -49.7% | [9] -1.71% | [10] -30.2%

Nc1nc(=S)c2ncn(C3OC(COP(=O)(O)O)C(O)C3O)c2[nH]1 (stereo not given)
inactive: [1] 11.7% | [2] 10.9% | [3] 13.8% | [4] 36.8% | [5] 32.2% | [7] 44.2% | [9] 67.5% | [10] 20.9%
active: [6] 5.27% | [8] 7.25%

N#C/C(=C/c1ccc([N+](=O)[O-])cc1)n1nnc2cc(F)c(F)cc21
inactive: [3] 37.5% | [4] 108% | [5] 86.5% | [6] 116% | [7] 73.6% | [8] 30.6% | [9] 80.6% | [10] 76.2%
active: [1] 2.33% | [2] -18.7%

COc1ccc(-c2nnc3n(C)c(=O)c4ccccc4n23)cc1N
inactive: [1] 21.7% | [2] 20% | [3] 33.6% | [4] 45.2% | [5] 59.3% | [6] 22% | [7] 51.9% | [9] 32% | [10] 22.8%
active: [8] 6.12%

COC(C(=O)[C@@H](O)[C@@H](C)O)[C@@H]1Cc2cc3cc(O[C@H]4C[C@@H](O[C@H]5C[C@@H](O)[C@H](O)C(C)O5)[C@H](O)C(C)O4)cc(O)c3c(O)c2C(=O)[C@H]1O[C@H]1C[C@@H](O[C@H]2C[C@@H](O[C@H]3C[C@@H](OC)[C@H](O)C(C)O3)[C@@H](O)C(C)O2)[C@H](O)C(C)O1 (stereo not given in full)
inactive: [1] 33.9% | [2] 50% | [3] 42.4% | [4] 54.3% | [5] 64.5% | [6] 32.3% | [7] 32.4% | [8] 61% | [9] 46.2% | [10] 97.5%

O=C1CC(N2C(=O)/C(=C/C(Cl)=C\c3ccc([N+](=O)[O-])cc3)SC2=S)C(=O)N1c1ccc(Cl)cc1 (stereo not given)
active: [1] 4.86% | [2] -1.96% | [5] 9.19% | [8] -35.4% | [10] 8.17%
inactive: [3] 15.7% | [4] 40.6% | [6] 99.2% | [7] 10.2% | [9] 21.7%

CC(=O)n1nc(C(=O)OC(C)C)c2cc(C)c(C)cc21
active: [5] 2.77%
inactive: [1] 84.6% | [2] 85% | [3] 96.8% | [4] 118% | [6] 98.6% | [7] 106% | [8] 108% | [9] 96.6% | [10] 101%

S=C(Nc1ccc(-c2nc(N3CCOCC3)c3cccn3n2)cc1)Nc1cccnc1
inactive: [1] 36.7% | [2] 19% | [3] 14.8% | [4] 35.2% | [5] 43.2% | [6] 21.5% | [7] 11% | [8] 39.6% | [9] 12.8% | [10] 26.3%

O=C(CCC(=O)N/N=C/c1ccccc1O)N/N=C/c1ccccc1O
inactive: [1] 27% | [2] 83% | [3] 46.4% | [4] 82.7% | [5] 26.2% | [6] 50.8% | [7] 48.5% | [8] 23.4% | [9] 76.9% | [10] 46.9%

CCCNC(=O)Oc1ccc(/C(=C(/C)Cc2ccc(OC)cc2)c2ccc(OCCCN(C)C)cc2)cc1
inactive: [2] 77.3% | [3] 86.5% | [4] 94% | [5] 85.2% | [6] 98.3% | [7] 91.1% | [8] 94.3% | [9] 72.3% | [10] 79.1%
active: [1] 8.47%

CC(=O)Nc1nc2ccc(NS(=O)(=O)c3cccc4c(N(C)C)cccc34)cc2[nH]1
inactive: [1] 24.8% | [2] 43.3% | [3] 85.4% | [4] 84.4% | [5] 76.9% | [6] 88.1% | [7] 51.5% | [8] 41.1% | [9] 52.3% | [10] 97.7%
